Bioassay records (PubChem)
A selection: hits, their analogues and other compounds. The true share with any hit is near 12%.
HP1b binding inh: HP1-beta chromodomain-methylated histone interaction inhibition. AlphaScreen HP1-beta / biotin-H3K9me3 peptide binding. Potency, µM (titrated, usually from 114 µM), without a hit: at the highest dose activity change, negative = inhibition, actives largely listed as inhibitors. 0.56% of 390,000 active. AID 540317; also: nearly all actives have a fitted effect of over 70% in size
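AlphaScreen: HP1-beta (50 nM) preformed 30 min with biotin-H3(1-18)K9me3 peptide (50 nM) in PBS pH 7.4, 0.01% Tween-20. Compound added for 30 min at RT, then streptavidin donor/nickel chelate acceptor beads (10 ug/mL) for 30 min.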
Sfp inh: inhibitors of Bacillus subtilis Sfp phosphopantetheinyl transferase; AID 1490; 3.5% of 310,000 active; Biochemical Sfp PPTase activity, qHTS; Q9F4F7; Potency, µM, for inactives: largest response in the series, negative = inhibition, most hits filed as inhibitors;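 also: the enzyme is Sfp with the accession as filed and its product quenches rhodamine fluorescence; 0% = enzyme reaction without inhibitor and -100% = no enzyme wells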
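Step 1, compound plus 15 nM Sfp-PPTase, 15 min, room temperature. Step 2, add rhodamine-CoA (5 uM) and BHQ-2-YbbR (12.5 uM). Step 3, read 525/598 nm fluorescence at 0 and 30 min.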
BAZ2B block: inhibitors of human BAZ2B bromodomain | Q9UIF8 | AlphaScreen BAZ2B-H3K14Ac peptide displacement | Potency, µM (series often up to 114 µM), inactives show top-dose activity change, negative = inhibition, actives largely listed as inhibitors | 4.4% of 360,000 active; also: % is scaled to controls: 0 for no effect and ±100 for the full control effect; nearly all actives have a fitted effect of over 60% in size
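BAZ2B (50 nM) with biotin-H3(5-23)K14Ac peptide (50 nM) in PBS pH 7.4, 0.01% Tween-20, preformed 30 min, then compound 30 min at room temperature; top concentration 110uM. AlphaScreen streptavidin donor/nickel chelate acceptor beads (10 ug/mL final), 20 min dark, signal read.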
JMJD2A Tudor inh: JMJD2A Tudor domain (human) inhibition; 4.4% of 390,000 active; AID 504339; AlphaScreen JMJD2A-Tudor / H3K4me3 peptide binding; Potency, µM (top dose mostly 114 µM), without a hit: at the top dose activity change, negative = inhibition, actives largely listed as inhibitors; also: % is scaled to controls: 0 for no effect and ±100 for the full control effect; nearly all actives have a fitted effect of over 50% in size
G9a block: G9a (human) methyltransferase inhibition; Potency, µM (titrated, usually from 102 µM), for inactives: at the top dose activity, negative = inhibition, most hits filed as inhibitors; Q96KQ7; AID 504332; 8.8% of 350,000 active; G9a H3K9 monomethylation, AlphaScreen, 2 h; also: % is scaled to controls: 0 for no effect and ±100 for the full control effect; nearly all actives have a fitted effect of over 75% in size
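Readings reflect AlphaScreen signal from monomethyl-H3K9 antibody detection. HMT at 20 nM; substrate b-H3K9 500 nM; cofactor SAM 20 uM; 2 h RT reaction; compounds tested as titrations in qHTS with 15 min preincubation.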
* = called active by the depositor; ? = inconclusive; nt = no result given; [ ] = remark or other dose. Calls follow the shape of the dose curve; as a rule, active = well fitted curve in the direction sought with a large enough effect; inconclusive = small, poorly fitted or top-dose-only effect, or another doubt; inactive = no such curve, though single readings can be large; an effect the other way counts as inactive or inconclusive. Potency is read from the fitted curve at half-maximal effect.

SMILES	HP1b binding inh	Sfp inh	BAZ2B block	JMJD2A Tudor inh	G9a block
Cc1cccc(-c2nsc(SCC(=O)NCc3ccco3)n2)c1	-14%	?	-9%	-22%	32µM*
NC(=O)c1ccccc1NC(=O)/C=C/c1c(Cl)cccc1Cl	27%	2%	-1%[57.1 µM]	-13%	47%
CC(=O)Oc1ccc(-c2cccc(C(=O)OCC(=O)N(C)c3ccccc3)c2)cc1	20%	9%	-10%	-19%	22%[59 µM]
CC(C)(C)c1cc(/C=C(\C#N)C(N)=S)cc(C(C)(C)C)c1O	nt	-22%	nt	nt	28µM*
Cc1ccc(S(=O)(=O)NNC(=O)c2snnc2C)cc1	9%	?	2%	79µM*	10µM*
COc1ccc(OC)c(NC(=O)CCn2cnnn2)c1	2%	nt	-7%	-13%	10%[59 µM]
O=C1NC(c2ccc(Br)cc2)Nc2sc3c(c21)CCC3 (stereo not drawn)	-7%	40µM*	-26%	?	?
O=C(CSc1ccc(-c2ccccn2)nn1)NC1CCCCC1	30%	-27%	4µM*	3.5µM*	31%
Cc1ccccc1C(=O)Oc1ccc(Sc2ccc(O)cc2)cc1	nt	-6%	-3%	nt	3%[2.33 µM]
CC1CCCCN1CCNC(=O)C1CCCN(S(=O)(=O)c2cccc3nsnc23)C1 (stereo not drawn)	36%	7%	-1%	-11%	nt
C/C(=N\NC(=O)C1(C)CC1(Br)Br)c1ccc([N+](=O)[O-])cc1 (stereo not drawn)	30%	6%	-1%	-9%	20%[59 µM]
COc1ccccc1NC(=O)COC(=O)c1ccccn1	1%	8%	3%	-11%	17%
C=CCc1ccccc1OCC(O)CN1CCN(C(=O)OCC)CC1 (stereo not drawn)	19%	-13%	21%	-11%	29%[2.33 µM]
COc1ccc(CN(Cc2ccc(C(=O)O)cc2)C(=S)Nc2ccccc2C)cc1OC	36%	-22%	-11%	-16%	45µM*
Cc1ccc(NCc2ccc(O)c3ncccc23)cc1C	11%	8%	13%	?	18%
CCOC(=O)NC(=O)COC(=O)c1ccc(Sc2ncn[nH]2)c([N+](=O)[O-])c1	1%	0%	79µM*	-31%	20µM*
O=C(c1cccs1)N1CCN(Cc2ccccc2[N+](=O)[O-])CC1	?	-21%	56µM*	?	11µM*
CCC(C)Sc1nnc(CSc2nc(C)cc(C)n2)n1C (stereo not drawn)	5%	4%	4%	-11%	1%
COc1ccc(C(=O)N/N=C/c2ccc(OC)c(COc3ccc(F)cc3)c2)cc1	8%	18%	-27%	-10%	nt
Cn1c2ccccc2c2cnn(CC(=O)Nc3ccc(F)cc3F)c(=O)c21	34%	0%	-22%	-1%[11.4 µM]	16%
O=C(CN1C(=O)C(=O)N(CCC2=CCCCC2)C1=O)Nc1ccc(F)cc1F	4%	nt	nt	-6%	nt
CCOC(=O)c1c(NC(=O)CC)sc(C(C)=O)c1C	-16%	40µM*	?	17%	25µM*
CCOC(=O)C1=C(c2ccccc2)OC(N)=C(C#N)C1c1ccncc1 (stereo not drawn)	29%	?	-19%	-20%	45µM*
O=C(Nc1nnc(-c2ccccn2)o1)c1cccc(Br)c1	30%	17%	?	?	-10%
c1cncc(-c2nc(NCc3ccc4c(c3)OCO4)c3ccccc3n2)c1	49%	45µM*	-24%	-14%	5%[59 µM]
SMILES	HP1b binding inh	Sfp inh	BAZ2B block	JMJD2A Tudor inh	G9a block
Cc1ccc(C=Nc2ccc(N(C)C)cc2)o1	?	?	nt	45µM*	1.3µM*
O=C1CN(c2nc(-c3cccnc3)nc3scc(-c4ccccc4)c23)CCN1	36%	-10%	-29%	1%	40µM*
COc1ccc(-c2ncc(CN3CCC(CO)(Cc4cccc(OC)c4)CC3)cn2)cc1	15%	14%	-23%	-23%[11.4 µM]	?
COc1cc(C(=O)O)cc(OC)c1OCc1cc(C(=O)O)oc1C	-5%	17%	?	?	50µM*
CCOc1ccc(N(CC(=O)Nc2cccc(Cl)c2)S(=O)(=O)c2c(C)noc2C)cc1	69%	35%	12%	-11%	?
O=C(CCc1c[nH]c2ccccc12)N1CCCCCCC1	16%	4%	?	-26%	-13%
CC1=C(C(=O)N2CCOCC2)C(c2c(C)cc(C)cc2C)NC(=S)N1 (stereo not drawn)	31%	-3%	-1%	-12%	-44%
CCC(=O)N1c2ccccc2NC2=C(C(=O)CCC2)C1c1ccc(N(C)C)cc1 (stereo not drawn)	40%	9%	-5%	-19%	50µM*
Cc1ccc(-c2cc(-c3ccco3)c(C#N)c(=O)[nH]2)cc1	17%	?	50µM*	79µM*	-132%[59 µM]
O=C1c2cccc3c(O)ccc(c23)C(=O)N1Cc1ccccc1	50%	?	5%	36%	9%[2.33 µM]
Nc1[nH]c2cc([N+](=O)[O-])ccc2c1-c1ccccn1	?	6%	28µM*	?	45µM*
O=c1c2cc(NC(=S)N3CCCCCC3)ccc2nc2n1CCCCC2	34%	-1%	-12%	-6%	0%
CCOc1cc(-c2nnc(SCC(=O)NCc3ccc(C)cc3)nc2-c2ccc(OC)c(OCC)c2)ccc1OC	15%	nt	56µM*	-28%	10µM*
O=[N+]([O-])c1ccccc1N=Nc1ccc(O)cc1	?	nt	nt	50µM*	nt
O=C1NC(c2ccccc2)=CC(c2ccccc2O)N1 (stereo not drawn)	43%	nt	7%	-3%	17%[12.7 µM]
COc1ccc2nc(C)c3c(c2c1)OC(C(C)(Cl)Br)C3 (stereo not drawn)	22%	7%	-13%	-9%	-7%
CN(C)S(=O)(=O)N1CCN(CC(=O)Nc2cc(Cl)ccc2Cl)CC1	37%	-6%	-5%	-6%	-9%
O=C1/C(=C\c2c(NCCOCCO)nc3ccccn3c2=O)SC(=S)N1Cc1ccco1	-2%	40µM*	?	-23%	40µM*
CC(O)C(NC(=O)OCc1ccccc1)C(=O)OCc1ccccc1 (stereo not drawn)	14%	nt	2%	-4%	-4%[12.7 µM]
CCOc1cccc(C2C(C(=O)c3ccc(C)o3)=C(O)C(=O)N2c2nnc(C)s2)c1 (stereo not drawn)	?	nt	nt	1.1µM*	nt
O=C(N/N=C/c1ccc(Br)s1)Nc1ccccc1	11%	12%	-15%	-13%	-26%
Cc1noc(C)c1C(=O)NC1CCCc2ccccc21 (stereo not drawn)	23%	14%	-3%	6%	-23%[59 µM]
O=[N+]([O-])c1cccnc1N1CCN(c2ccc(F)cc2)CC1	45µM*	8%	40µM*	25µM*	45µM*
CC1=CS(=O)(=O)CC1Sc1ncn[nH]1 (stereo not drawn)	11%	14%	-10%	?	?
CCCCN(C(=O)c1cc2c(s1)CCC2)c1c(N)n(CC(C)C)c(=O)[nH]c1=O	-6%	nt	?	-35%	2%[12.7 µM]
COc1ccccc1CCC(=O)Oc1ccc(C#N)cc1OC	117%	-9%	2%	42%	25µM*
Fc1ccc(N2CCN(c3ccc4c(C(F)(F)F)cc(C(F)(F)F)nc4n3)CC2)cc1	15%	25%	-25%	-1%	61%[59 µM]
[O-][n+]1cccc2c(Br)cc(Br)c(O)c21	8%	-20%	nt	-27%	50µM*
